From the antibiotic and cytotoxicity screens of Wong et al. (2023)
In all, about 39,000 compounds went through this assay and about 3,300 (8.5%) were called active. The sample holds actives, similar compounds and a random draw of the others, so the mix is not that of the screen.

The compounds below were run on HepG2 (assay: cytotoxicity call (relative viability < 0.9)). Conditions: 10 µM.

SMILES | cytotoxicity call
O=C(C[C@@H]1C=C[C@H](NC(=O)CN2CCOCC2)[C@H](CO)O1)NC1CCCCC1 | inactive
C[C@@H]1CCCCO[C@H](CN(C)Cc2ccccc2)[C@H](C)CN([C@@H](C)CO)C(=O)c2cc(NC(=O)C3CCCCC3)ccc2O1 | inactive
COc1ccc(NC(=O)N(C)C[C@H]2Oc3ccc(NC(=O)Nc4ccc(C(F)(F)F)cc4)cc3CC(=O)N([C@@H](C)CO)C[C@H]2C)cc1 | active
O=C(Nc1cccc2cccnc12)[C@@H]1[C@H](c2ccc3ccccc3c2)CC(=O)N1C(=O)OCc1ccccc1 | inactive
O=C1CN(c2ccccc2)C=NN1 | inactive
O=C(CCCl)NCCc1ccccc1 | inactive
Cc1noc(C)c1NC(=O)N(C)C[C@@H]1Oc2ccc(NC(=O)C3CC3)cc2CC(=O)N([C@@H](C)CO)C[C@H]1C | inactive
Cc1ccc(S(=O)(=O)N[C@@H](Cc2ccccc2)C(=O)NCCn2cc(C(=O)NO)nn2)cc1 | inactive
Cc1noc(C)c1NC(=O)Nc1ccc2c(c1)C(=O)N([C@@H](C)CO)C[C@H](C)[C@H](CN(C)S(=O)(=O)c1ccc(F)cc1)OCCCC[C@H](C)O2 | inactive
C[C@H](CO)N1C[C@H](C)[C@@H](CN(C)Cc2ccc3c(c2)OCO3)OCCCC[C@H](C)Oc2ccc(NS(=O)(=O)c3ccccc3)cc2C1=O | inactive
C1CCC(C(CC2CCCCN2)C2CCCCC2)CC1.O=C(O)C=CC(=O)O (stereo not given) | active
NC(=O)CC[C@H](N)C(=O)O | inactive
C[C@@H]1CN([C@H](C)CO)C(=O)c2cc(NS(=O)(=O)c3ccc(Cl)cc3)ccc2O[C@@H](C)CCCCO[C@H]1CN(C)S(=O)(=O)c1ccc(F)cc1 | active
Cc1nc2ccc([N+](=O)[O-])cc2s1 | inactive
C[C@@H]1CCCCO[C@H](CN(C)S(=O)(=O)c2ccc(Cl)cc2)[C@@H](C)CN([C@H](C)CO)C(=O)c2cc(NC(=O)C3CCCCC3)ccc2O1 | inactive
C[C@H]1CN([C@@H](C)CO)C(=O)c2cccc(NS(=O)(=O)c3ccc(F)cc3)c2O[C@@H]1CN(C)S(=O)(=O)c1cccs1 | inactive
CN(C)Cc1cn(CC[C@H]2CC[C@@H](NC(=O)Cc3cccnc3)[C@@H](CO)O2)nn1 | inactive
Nc1nc(/C(=N/O)C(=O)N[C@@H]2C(=O)N3C(C(=O)O)=C(/C=C4\CCN([C@@H]5CCNC5)C4=O)CS[C@H]23)ns1 | inactive
CO[C@@H]1CN(C)C(=O)c2ccc(NC(=O)c3ccccc3)cc2OC[C@@H](C)N(C(=O)CN(C)C)C[C@@H]1C | inactive
O=C(C[C@H]1C[C@H]2c3cc(NC(=O)Cc4ccncc4)ccc3O[C@H]2[C@@H](CO)O1)NCc1cc(F)ccc1F | inactive
O=C(CS)NCCCCCCNC(=O)[C@@H]1C[C@@H]2C(=O)N3CCC[C@H]3C(=O)N2[C@@H]1c1cccc(OCCO)c1 | inactive
C[C@@H]1CN([C@@H](C)CO)C(=O)c2cc(NS(=O)(=O)c3cn(C)cn3)ccc2O[C@H]1CN(C)C(=O)Nc1ccc(F)cc1 | inactive
COc1ccc(CNC(=O)C[C@H]2C[C@@H]3c4cc(NC(=O)NC5CCCC5)ccc4O[C@@H]3[C@@H](CO)O2)cc1 | inactive
Cc1ccc(S(=O)(=O)N(C)C[C@H]2Oc3cc(C#Cc4ccccc4)ccc3S(=O)(=O)N([C@H](C)CO)C[C@@H]2C)cc1 | inactive
C[C@H](CO)N1C[C@H](C)[C@H](CN(C)Cc2ccc(C(F)(F)F)cc2)OCCCC[C@H](C)Oc2ccc(NC(=O)Nc3ccc(C(F)(F)F)cc3)cc2C1=O | active

SMILES | cytotoxicity call
CC(C)NC(=O)N(C)C[C@@H]1Oc2c(NC(=O)Nc3ccc4c(c3)OCO4)cccc2C(=O)N([C@@H](C)CO)C[C@H]1C | active
C[C@@H]1CCCCO[C@H](CN(C)CC2CC2)[C@H](C)CN([C@@H](C)CO)C(=O)c2cc(NC(=O)Cc3ccccc3)ccc2O1 | inactive
C[C@H]1CN([C@@H](C)CO)C(=O)Cc2cc(NC(=O)NC3CCCCC3)ccc2O[C@H]1CN(C)C(=O)Nc1ccc(C(F)(F)F)cc1 | inactive
C[C@@H]1CN([C@H](C)CO)C(=O)c2cccc(NC(=O)CCCCCC(=O)Nc3ccccc3N)c2O[C@H]1CN(C)Cc1ccc(Oc2ccccc2)cc1 | inactive
N#Cc1cnc2c(C(N)=O)cnn2c1N | inactive
COc1ccc([C@H]([C@H](Cc2ccccc2)OC(C)=O)N(C[C@H](/C=C/c2ccccc2)NC(=O)C(Cl)(Cl)Cl)[C@@H](Cc2ccccc2)C(OC)OC)cc1 | inactive
C[C@H](NC(=O)C[C@@H]1C[C@@H]2c3cc(NC(=O)Nc4ccc(C(F)(F)F)cc4)ccc3O[C@@H]2[C@@H](CO)O1)c1ccccc1 | active
Cc1noc(C)c1NC(=O)N(C)C[C@H]1Oc2c(NC(=O)Nc3cccc4ccccc34)cccc2C(=O)N([C@@H](C)CO)C[C@@H]1C | inactive
C[C@@H]1CCCCO[C@@H](CN(C)Cc2ccccc2)[C@@H](C)CN([C@H](C)CO)C(=O)c2cc(NC(=O)Nc3cccc4ccccc34)ccc2O1 | inactive
CN(Cc1ccc(C(C)(C)C)cc1)Cc1cccc2ccccc12 | inactive
Cc1ccc(S(=O)(=O)N(C)C[C@H]2OCCCC[C@@H](C)Oc3ccc(NC(=O)Nc4ccc(F)cc4)cc3C(=O)N([C@@H](C)CO)C[C@@H]2C)cc1 | inactive
CC(C)NC(=O)N(C)C[C@H]1Oc2ccc(NC(=O)Nc3ccc4c(c3)OCO4)cc2C(=O)N([C@H](C)CO)C[C@@H]1C | inactive
OC[C@H]1CN(Cc2ccccc2)CCO1 | inactive
CCNC(=O)C[C@H]1CC[C@H]2[C@@H](COC[C@@H](O)CN2C(=O)Nc2c(C)noc2C)O1 | inactive
C[C@@H]1CN([C@@H](C)CO)C(=O)c2cc(NC(=O)NC3CCCCC3)ccc2O[C@@H](C)CCCCO[C@H]1CN(C)C(=O)Nc1ccc2c(c1)OCO2 | active
CC1(C)CC(=O)c2c(C(F)(F)F)nn(-c3ccc(C(N)=O)c(N[C@H]4CC[C@H](OC(=O)CN)CC4)c3)c2C1 | active
NCC[C@H]1CC[C@H](NC(=O)C2CCC2)[C@@H](CO)O1 | inactive
C[C@H](CO)N1C[C@H](C)[C@@H](CN(C)Cc2ccc(-c3ccccc3)cc2)Oc2ccc(NC(=O)C3CCCCC3)cc2C1=O | inactive
CC(=O)N1Cc2cc(C(=O)NCC(F)(F)F)nc(-c3cccc(-c4cc5ccccc5o4)c3)c2[C@H]1CCO | inactive
CCC(=O)N[C@@H]1C=C[C@@H](CC(=O)OC)O[C@@H]1CO | inactive
O=C1CN(S(=O)(=O)Cc2ccccc2)C[C@@H]2[C@H](c3ccc(C#Cc4cccc(F)c4)cc3)[C@@H](CO)N12 | inactive
C[C@@H](C(=O)N(C)C[C@H]1OCc2ccccc2-c2c(n(C)c3ccccc23)C(=O)N([C@@H](C)CO)C[C@@H]1C)c1ccccc1 | inactive
COc1ccc(NC(=O)Nc2ccc3c(c2)CC(=O)N([C@@H](C)CO)C[C@@H](C)[C@H](CN(C)Cc2ccc(-c4ccccc4)cc2)O3)cc1 | active
COc1cc(C=Cc2ccc(O)cc2)cc(OC)c1 | active
O=C(NCCCN1CCOCC1)[C@H]1[C@@H]2C=C[C@@]3(CN(Cc4cccs4)C(=O)[C@@H]13)O2 | inactive

SMILES | cytotoxicity call
CN1CCN(C(=O)C[C@H]2CC[C@H]3[C@@H](COc4ccc(NC(=O)C5CCOCC5)cc4C(=O)N3C)O2)CC1 | inactive
C[C@@H]1CCCCO[C@@H](CN(C)C(=O)Cc2ccccc2)[C@H](C)CN([C@@H](C)CO)C(=O)c2cc(NS(=O)(=O)c3cccs3)ccc2O1 | inactive
COc1ccc(CN(C)C[C@@H]2Oc3c(NS(=O)(=O)c4cn(C)cn4)cccc3C(=O)N([C@@H](C)CO)C[C@H]2C)cc1 | inactive
N[C@H](C(=O)O)c1ccc(C(=O)O)c(O)c1 | inactive
C[C@@H]1CCCCO[C@@H](CN(C)C(=O)CCC(F)(F)F)[C@H](C)CN([C@@H](C)CO)C(=O)c2cc(NC(=O)Nc3ccccc3)ccc2O1 | inactive
C[C@H](CO)N1C[C@H](C)[C@@H](CN(C)C(=O)Nc2ccc3c(c2)OCO3)OCCCC[C@H](C)Oc2ccc(NC(=O)Nc3ccc(C(F)(F)F)cc3)cc2C1=O | inactive
Cc1cc(-c2ccccc2)nc(SCc2ccccc2)c1C#N | active
Cc1ccc(S(=O)(=O)N(C)C[C@@H]2Oc3c(NC(=O)C4CCOCC4)cccc3C(=O)N([C@@H](C)CO)C[C@@H]2C)cc1 | inactive
C[C@@H]1CCCCO[C@@H](CN(C)C(=O)c2ccccc2)[C@@H](C)CN([C@@H](C)CO)C(=O)c2cc(NC(=O)NC3CCCCC3)ccc2O1 | inactive
O=C(Nc1ccn([C@H]2O[C@H](CO)[C@@H](O)[C@@H]2O)c(=O)n1)c1ccccc1 | inactive
C[C@@H]1CN([C@H](C)CO)C(=O)c2cccc(NC(=O)Nc3ccc(F)cc3)c2O[C@H]1CN(C)Cc1ccc(Cl)c(Cl)c1 | inactive
O=C(Nc1ccc2ccccc2c1)c1ccc(Cl)cc1Cl | inactive
CCSc1cccc2cccnc12 | inactive
C[C@@H]1CN([C@@H](C)CO)C(=O)c2cc(C#Cc3cccnc3)cnc2O[C@H]1CN(C)S(=O)(=O)c1ccccc1F | inactive
COc1ccc(C(=O)Nc2cccc(CN3C(=O)[C@]4(O[C@H](CC(=O)N5CCC[C@H]5CO)[C@@H]([Si](C)(C)c5ccc(OC)cc5)[C@@H]4C)c4ccccc43)c2)cc1 | inactive
COc1cccc(S(=O)(=O)N(C)C[C@@H]2OCc3cn(nn3)CCCC(=O)N([C@@H](C)CO)C[C@@H]2C)c1 | inactive
C[C@@H]1CCCCO[C@@H](CN(C)Cc2ccccc2)[C@H](C)CN([C@H](C)CO)C(=O)c2cc(NC(=O)Nc3ccc4c(c3)OCO4)ccc2O1 | inactive
C[C@@H]1CN([C@@H](C)CO)C(=O)Cc2cc(NC(=O)Cn3cnnn3)ccc2O[C@@H]1CN(C)Cc1ccc(Oc2ccccc2)cc1 | inactive
COc1ccc([Si](C)(C)[C@@H]2[C@@H](CCn3cc([C@H](O)c4ccccc4)nn3)O[C@]3(C(=O)N(Cc4ccc(N5C(=O)c6cccc7cccc5c67)cc4)c4ccccc43)[C@H]2C)cc1 | active
CCS(=O)(=O)Nc1ccc2c(c1)C(=O)N(C)[C@@H]1CC[C@@H](CC(=O)NCCOC)O[C@@H]1CO2 | inactive
Cc1ccc(S(=O)(=O)Nc2ccc3c(c2)CC(=O)N([C@@H](C)CO)C[C@@H](C)[C@@H](CN(C)Cc2ccc(Cl)c(Cl)c2)O3)cc1 | active
C[C@H]1CN([C@@H](C)CO)C(=O)Cc2cc(NS(=O)(=O)c3ccc(Cl)cc3)ccc2O[C@H]1CN(C)Cc1ccc(Oc2ccccc2)cc1 | active
COc1ccc(S(=O)(=O)Nc2ccc3c(c2)C(=O)N([C@H](C)CO)C[C@@H](C)[C@@H](CN(C)S(=O)(=O)c2ccc(Cl)cc2)OCCCC[C@H](C)O3)cc1 | inactive
N[C@H]1CCCC[C@@H]1N1C(=O)CSC1=O | inactive
COc1ccc(CNC(=O)C[C@@H]2C[C@@H]3c4cc(NS(=O)(=O)c5ccc(F)cc5)ccc4O[C@@H]3[C@@H](CO)O2)cc1 | inactive
